Source: article PMC7862700, “An all-to-all approach to the identification of sequence-specific readers for epigenetic DNA modifications on cytosine”

Assays:
Assay in all cases: DAPPL (digital affinity profiling via proximity ligation, sequencing); 10 mM Tris-HCl pH 7.5, 50 mM NaCl, 1 mM DTT, 4% glycerol, room temperature, 30 min; GST-TFs on glutathione beads, 16-mer random dsDNA library, 0.1% formaldehyde crosslink after washing; high values mean tight binding
Conditions in all cases: protein: recombinant; tags: N-terminal GST; dsDNA, one strand shown
ELF1 = ELF1 (Homo sapiens, UniProt P32519 1-619)
Sequence of ELF1 (P32519 whole entry, the tested form may be a part): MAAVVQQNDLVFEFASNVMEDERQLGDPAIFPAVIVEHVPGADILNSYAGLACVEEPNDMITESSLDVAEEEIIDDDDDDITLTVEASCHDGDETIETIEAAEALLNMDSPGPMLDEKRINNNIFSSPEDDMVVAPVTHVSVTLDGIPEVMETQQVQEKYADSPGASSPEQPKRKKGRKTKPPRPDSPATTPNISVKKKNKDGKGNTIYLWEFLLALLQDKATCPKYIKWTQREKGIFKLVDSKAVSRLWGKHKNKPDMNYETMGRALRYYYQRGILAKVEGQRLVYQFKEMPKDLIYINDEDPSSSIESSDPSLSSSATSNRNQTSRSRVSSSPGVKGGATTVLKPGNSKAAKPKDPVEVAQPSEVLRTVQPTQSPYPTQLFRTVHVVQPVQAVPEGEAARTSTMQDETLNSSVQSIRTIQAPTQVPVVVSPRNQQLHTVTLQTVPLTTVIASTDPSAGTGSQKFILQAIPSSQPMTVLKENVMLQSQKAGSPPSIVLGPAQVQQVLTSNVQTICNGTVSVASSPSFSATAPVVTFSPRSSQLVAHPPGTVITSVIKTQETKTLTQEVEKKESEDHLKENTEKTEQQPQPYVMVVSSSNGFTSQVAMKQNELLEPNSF
Summary of the method: (§1)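 Beads coated with glutathione captured GST-fused human transcription factors that had been expressed in yeast, and the factors were then given DNA barcodes and pooled with a tag-only sample. The pools were incubated with 200 nmole of a random double-stranded 16-mer DNA library in Tris/NaCl/DTT/glycerol buffer for 30 min at room temperature, washed, crosslinked with 0.1% formaldehyde and proximity-ligated with BsaI/T4 ligase at 37 °C for 1 h. PCR amplification and Illumina NextSeq500 sequencing came last. Binding signal is each hexamer's read frequency for a factor divided by its frequency for the tag-only sample.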

EHF = molecular target: T1, EHF (Homo sapiens, UniProt Q9NZC4 1-300)
T1 sequence: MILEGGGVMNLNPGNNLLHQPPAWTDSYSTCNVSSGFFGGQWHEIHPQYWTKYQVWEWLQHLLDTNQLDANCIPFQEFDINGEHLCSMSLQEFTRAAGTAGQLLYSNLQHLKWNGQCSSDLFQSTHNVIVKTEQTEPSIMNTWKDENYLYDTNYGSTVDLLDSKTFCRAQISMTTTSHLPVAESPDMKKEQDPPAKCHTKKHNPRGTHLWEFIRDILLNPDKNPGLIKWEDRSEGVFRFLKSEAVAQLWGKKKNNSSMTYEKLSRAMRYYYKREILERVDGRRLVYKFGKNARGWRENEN
Summary of the method: as §1

ELK3 = molecular target: T2, ELK3 (Homo sapiens, UniProt P41970 1-407)
T2 sequence: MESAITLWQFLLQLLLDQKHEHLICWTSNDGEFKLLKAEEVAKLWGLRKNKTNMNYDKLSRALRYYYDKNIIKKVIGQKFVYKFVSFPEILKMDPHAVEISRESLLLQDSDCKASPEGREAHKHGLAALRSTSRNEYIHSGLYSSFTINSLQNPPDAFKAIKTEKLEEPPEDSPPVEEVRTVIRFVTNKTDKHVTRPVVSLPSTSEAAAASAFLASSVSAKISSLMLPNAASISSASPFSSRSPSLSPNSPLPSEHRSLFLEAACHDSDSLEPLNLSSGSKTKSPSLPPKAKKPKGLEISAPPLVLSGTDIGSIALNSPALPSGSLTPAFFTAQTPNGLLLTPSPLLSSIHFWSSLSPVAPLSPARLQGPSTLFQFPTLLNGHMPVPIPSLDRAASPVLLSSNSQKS
Summary of the method: as §1

SPIC = molecular target: T3, SPIC (Homo sapiens, UniProt Q8N5J4 1-248)
T3 sequence: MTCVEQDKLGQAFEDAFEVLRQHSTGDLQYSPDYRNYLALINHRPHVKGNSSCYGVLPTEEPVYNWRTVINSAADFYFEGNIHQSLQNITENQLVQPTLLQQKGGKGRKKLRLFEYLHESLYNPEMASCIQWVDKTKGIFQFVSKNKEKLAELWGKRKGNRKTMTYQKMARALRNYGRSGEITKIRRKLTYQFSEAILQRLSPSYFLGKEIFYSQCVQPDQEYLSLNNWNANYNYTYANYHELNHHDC
Summary of the method: as §1

ELF4 = ELF4 (Homo sapiens, UniProt Q99607 1-663)
Sequence of ELF4 (Q99607 whole entry): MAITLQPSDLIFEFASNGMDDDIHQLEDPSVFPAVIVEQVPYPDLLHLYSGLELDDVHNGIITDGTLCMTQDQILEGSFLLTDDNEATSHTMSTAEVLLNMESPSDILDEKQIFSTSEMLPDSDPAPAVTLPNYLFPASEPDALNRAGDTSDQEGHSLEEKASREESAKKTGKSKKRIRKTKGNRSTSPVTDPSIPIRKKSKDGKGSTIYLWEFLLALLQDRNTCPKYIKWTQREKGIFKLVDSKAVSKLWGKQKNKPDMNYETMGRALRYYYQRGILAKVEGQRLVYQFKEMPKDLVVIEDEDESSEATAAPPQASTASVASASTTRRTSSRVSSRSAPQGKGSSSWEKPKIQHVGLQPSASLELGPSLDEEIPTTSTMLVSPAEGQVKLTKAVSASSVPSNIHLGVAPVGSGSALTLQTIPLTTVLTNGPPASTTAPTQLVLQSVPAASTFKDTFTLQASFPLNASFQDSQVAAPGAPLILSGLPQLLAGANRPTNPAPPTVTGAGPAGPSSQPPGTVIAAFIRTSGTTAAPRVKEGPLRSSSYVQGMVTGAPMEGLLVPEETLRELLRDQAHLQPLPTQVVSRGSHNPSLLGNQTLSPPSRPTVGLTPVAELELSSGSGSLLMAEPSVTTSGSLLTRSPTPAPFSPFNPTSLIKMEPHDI
Summary of the method: as §1

ELK4 = molecular target: T4, ELK4 (Homo sapiens, UniProt P28324-2 1-405)
T4 sequence: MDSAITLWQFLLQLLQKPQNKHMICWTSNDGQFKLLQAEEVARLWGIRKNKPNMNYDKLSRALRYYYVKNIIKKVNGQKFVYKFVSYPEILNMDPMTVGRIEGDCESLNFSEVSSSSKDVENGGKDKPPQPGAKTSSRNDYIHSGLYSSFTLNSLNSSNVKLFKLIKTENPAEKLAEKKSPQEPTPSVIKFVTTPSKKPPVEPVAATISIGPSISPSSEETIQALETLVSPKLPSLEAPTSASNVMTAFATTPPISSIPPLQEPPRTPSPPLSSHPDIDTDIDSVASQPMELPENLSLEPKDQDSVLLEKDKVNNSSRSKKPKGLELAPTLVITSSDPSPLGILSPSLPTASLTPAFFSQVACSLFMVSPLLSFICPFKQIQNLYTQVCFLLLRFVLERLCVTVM
Summary of the method: as §1

ELF3 = molecular target: T5, ELF3 (Homo sapiens, UniProt P78545 1-371)
T5 sequence: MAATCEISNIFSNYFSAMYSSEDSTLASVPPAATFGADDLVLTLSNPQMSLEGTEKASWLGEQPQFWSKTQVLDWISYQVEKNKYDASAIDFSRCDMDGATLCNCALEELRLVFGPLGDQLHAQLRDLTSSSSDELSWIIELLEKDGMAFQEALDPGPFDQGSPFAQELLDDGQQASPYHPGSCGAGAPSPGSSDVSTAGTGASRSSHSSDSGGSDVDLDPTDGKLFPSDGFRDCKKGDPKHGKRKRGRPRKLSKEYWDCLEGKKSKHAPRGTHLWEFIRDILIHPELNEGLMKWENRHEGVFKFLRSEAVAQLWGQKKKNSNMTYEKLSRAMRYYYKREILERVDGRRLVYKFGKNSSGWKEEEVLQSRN
Summary of the method: as §1

ETV1 = ETV1 (Homo sapiens, UniProt P50549 1-477)
Sequence of ETV1 (P50549 whole entry): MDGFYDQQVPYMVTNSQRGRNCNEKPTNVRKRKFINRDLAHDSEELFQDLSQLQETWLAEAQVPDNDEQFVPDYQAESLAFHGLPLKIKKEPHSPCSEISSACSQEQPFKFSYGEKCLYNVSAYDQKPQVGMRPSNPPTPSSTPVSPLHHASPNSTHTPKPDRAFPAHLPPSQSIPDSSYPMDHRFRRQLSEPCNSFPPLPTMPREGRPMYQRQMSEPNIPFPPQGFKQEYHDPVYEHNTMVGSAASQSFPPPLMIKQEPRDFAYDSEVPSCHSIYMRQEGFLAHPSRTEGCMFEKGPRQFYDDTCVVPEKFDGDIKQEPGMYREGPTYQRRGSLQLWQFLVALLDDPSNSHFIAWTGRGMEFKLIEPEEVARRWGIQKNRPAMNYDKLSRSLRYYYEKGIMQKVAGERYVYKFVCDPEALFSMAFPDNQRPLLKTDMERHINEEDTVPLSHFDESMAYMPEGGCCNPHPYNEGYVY
Summary of the method: as §1

ERF = molecular target: T6, ERF (Homo sapiens, UniProt P50548 1-548)
T6 sequence: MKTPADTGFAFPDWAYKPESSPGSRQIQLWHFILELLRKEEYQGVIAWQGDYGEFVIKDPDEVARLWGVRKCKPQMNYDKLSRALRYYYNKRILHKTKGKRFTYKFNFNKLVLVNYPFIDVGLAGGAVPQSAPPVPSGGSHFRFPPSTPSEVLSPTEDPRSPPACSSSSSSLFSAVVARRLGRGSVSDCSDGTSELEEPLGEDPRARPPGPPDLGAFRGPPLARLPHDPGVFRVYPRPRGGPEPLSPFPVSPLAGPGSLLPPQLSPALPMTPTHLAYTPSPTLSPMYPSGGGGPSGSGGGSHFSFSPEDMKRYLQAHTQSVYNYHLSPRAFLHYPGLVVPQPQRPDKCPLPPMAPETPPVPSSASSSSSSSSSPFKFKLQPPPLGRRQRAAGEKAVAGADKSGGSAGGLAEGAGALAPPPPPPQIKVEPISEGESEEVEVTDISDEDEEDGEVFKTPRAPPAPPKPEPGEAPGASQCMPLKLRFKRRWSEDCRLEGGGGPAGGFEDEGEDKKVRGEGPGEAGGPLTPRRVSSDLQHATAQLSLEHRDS
Summary of the method: as §1

ETV3L = molecular target: T7, ETV3L (Homo sapiens, UniProt Q6ZN32 1-361)
T7 sequence: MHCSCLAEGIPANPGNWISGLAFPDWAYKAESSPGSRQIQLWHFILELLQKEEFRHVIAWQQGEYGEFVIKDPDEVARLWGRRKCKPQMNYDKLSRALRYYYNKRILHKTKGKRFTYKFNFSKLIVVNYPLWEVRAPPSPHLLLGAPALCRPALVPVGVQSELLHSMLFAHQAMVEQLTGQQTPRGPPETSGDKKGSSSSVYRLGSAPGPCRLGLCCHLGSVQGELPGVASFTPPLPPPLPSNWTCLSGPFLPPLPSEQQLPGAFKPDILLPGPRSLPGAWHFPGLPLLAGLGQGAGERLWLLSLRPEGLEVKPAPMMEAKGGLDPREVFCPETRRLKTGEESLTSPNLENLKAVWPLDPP
Summary of the method: as §1

ETS2 = molecular target: T8, ETS2 (Homo sapiens, UniProt P15036 1-469)
T8 sequence: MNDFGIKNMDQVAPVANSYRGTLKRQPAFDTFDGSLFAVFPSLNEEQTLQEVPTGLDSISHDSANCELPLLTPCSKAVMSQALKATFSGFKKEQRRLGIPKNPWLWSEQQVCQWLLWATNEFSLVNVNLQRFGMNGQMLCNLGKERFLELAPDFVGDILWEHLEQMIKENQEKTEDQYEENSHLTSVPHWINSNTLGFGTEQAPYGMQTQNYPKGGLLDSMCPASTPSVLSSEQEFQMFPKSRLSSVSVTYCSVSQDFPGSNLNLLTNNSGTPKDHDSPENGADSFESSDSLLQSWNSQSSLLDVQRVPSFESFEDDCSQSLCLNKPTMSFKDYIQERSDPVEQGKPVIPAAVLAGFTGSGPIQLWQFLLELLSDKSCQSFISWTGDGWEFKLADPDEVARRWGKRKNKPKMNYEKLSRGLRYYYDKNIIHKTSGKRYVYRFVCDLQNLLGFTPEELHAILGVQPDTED
Summary of the method: as §1

ETV7 = molecular target: T9, ETV7 (Homo sapiens, UniProt Q9Y603 1-341)
T9 sequence: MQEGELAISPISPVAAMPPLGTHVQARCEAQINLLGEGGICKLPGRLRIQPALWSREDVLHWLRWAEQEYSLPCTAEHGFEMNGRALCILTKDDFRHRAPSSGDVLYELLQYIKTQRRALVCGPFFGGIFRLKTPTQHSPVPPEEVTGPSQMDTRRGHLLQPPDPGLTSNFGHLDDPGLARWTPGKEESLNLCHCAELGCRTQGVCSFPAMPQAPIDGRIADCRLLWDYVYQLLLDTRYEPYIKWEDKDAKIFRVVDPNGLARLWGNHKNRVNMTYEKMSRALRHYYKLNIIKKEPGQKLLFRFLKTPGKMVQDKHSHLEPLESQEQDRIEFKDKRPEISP
Summary of the method: as §1

ETV3 = molecular target: T10, ETV3 (Homo sapiens, UniProt P41162-2 1-143)
T10 sequence: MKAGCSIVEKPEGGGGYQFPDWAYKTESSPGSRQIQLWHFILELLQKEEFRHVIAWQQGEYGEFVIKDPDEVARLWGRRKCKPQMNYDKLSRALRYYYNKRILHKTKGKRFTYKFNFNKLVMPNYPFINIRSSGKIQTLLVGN
Summary of the method: as §1

ETV6 = ETV6 (Homo sapiens, UniProt P41212 1-452)
Sequence of ETV6 (P41212 whole entry): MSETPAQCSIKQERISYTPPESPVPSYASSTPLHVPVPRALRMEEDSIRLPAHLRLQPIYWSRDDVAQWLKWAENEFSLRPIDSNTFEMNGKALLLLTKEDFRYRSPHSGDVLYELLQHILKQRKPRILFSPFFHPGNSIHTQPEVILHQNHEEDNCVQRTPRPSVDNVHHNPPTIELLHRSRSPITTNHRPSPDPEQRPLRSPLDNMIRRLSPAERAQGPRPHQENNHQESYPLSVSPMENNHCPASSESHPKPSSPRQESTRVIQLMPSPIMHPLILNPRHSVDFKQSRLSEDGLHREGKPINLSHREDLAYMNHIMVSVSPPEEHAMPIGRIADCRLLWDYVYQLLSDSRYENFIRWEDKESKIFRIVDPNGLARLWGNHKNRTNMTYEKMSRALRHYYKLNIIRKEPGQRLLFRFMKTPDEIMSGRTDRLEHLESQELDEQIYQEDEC
Summary of the method: as §1

GABPA = molecular target: T11, GABPA (Homo sapiens, UniProt Q06546 1-454)
T11 sequence: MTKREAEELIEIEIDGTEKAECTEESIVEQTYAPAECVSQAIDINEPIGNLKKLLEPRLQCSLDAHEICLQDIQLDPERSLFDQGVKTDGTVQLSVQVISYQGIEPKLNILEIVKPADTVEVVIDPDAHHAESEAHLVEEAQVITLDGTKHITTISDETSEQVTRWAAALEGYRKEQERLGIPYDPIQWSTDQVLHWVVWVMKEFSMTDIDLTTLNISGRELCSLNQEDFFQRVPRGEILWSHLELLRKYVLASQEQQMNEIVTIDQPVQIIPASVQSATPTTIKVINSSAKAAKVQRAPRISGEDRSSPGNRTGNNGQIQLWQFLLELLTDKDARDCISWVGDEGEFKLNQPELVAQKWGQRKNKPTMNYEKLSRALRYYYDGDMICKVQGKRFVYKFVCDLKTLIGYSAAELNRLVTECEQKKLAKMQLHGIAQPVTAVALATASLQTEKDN
Summary of the method: as §1

SPIB = SPIB (Homo sapiens, UniProt Q01892 1-262)
Sequence of SPIB (Q01892 whole entry): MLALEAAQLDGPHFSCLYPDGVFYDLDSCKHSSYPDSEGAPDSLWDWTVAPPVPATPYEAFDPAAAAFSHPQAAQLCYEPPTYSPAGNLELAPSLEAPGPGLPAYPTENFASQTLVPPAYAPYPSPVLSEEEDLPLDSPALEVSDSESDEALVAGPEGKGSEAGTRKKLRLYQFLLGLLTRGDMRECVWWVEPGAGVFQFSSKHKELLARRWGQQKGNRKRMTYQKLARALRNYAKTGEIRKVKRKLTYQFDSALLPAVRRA
Summary of the method: as §1

SPDEF = molecular target: T12, SPDEF (Homo sapiens, UniProt O95238 1-335)
T12 sequence: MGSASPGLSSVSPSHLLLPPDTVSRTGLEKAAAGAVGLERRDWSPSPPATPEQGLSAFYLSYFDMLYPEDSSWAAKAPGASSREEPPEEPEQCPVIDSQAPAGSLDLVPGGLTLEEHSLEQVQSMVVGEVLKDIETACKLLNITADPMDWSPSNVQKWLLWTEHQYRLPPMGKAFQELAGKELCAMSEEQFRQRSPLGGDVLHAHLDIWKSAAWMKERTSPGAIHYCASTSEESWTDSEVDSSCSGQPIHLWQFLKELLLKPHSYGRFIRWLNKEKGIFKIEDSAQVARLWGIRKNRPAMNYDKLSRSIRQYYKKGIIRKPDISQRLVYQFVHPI
Summary of the method: as §1

Sequence	binding signal (ELF1)	binding signal (EHF)	binding signal (ELK3)	binding signal (SPIC)	binding signal (ELF4)	binding signal (ELK4)	binding signal (ELF3)	binding signal (ETV1)	binding signal (ERF)	binding signal (ETV3L)	binding signal (ETS2)	binding signal (ETV7)	binding signal (ETV3)	binding signal (ETV6)	binding signal (GABPA)	binding signal (SPIB)	binding signal (SPDEF)
AGCTAG	1.06 fold enrichment (6-mer frequency, TF over GST control)	1.02 fold enrichment (6-mer frequency, TF over GST control)	1 fold enrichment (6-mer frequency, TF over GST control)	1.08 fold enrichment (6-mer frequency, TF over GST control)	1.05 fold enrichment (6-mer frequency, TF over GST control)	1.01 fold enrichment (6-mer frequency, TF over GST control)	1.1 fold enrichment (6-mer frequency, TF over GST control)	1.05 fold enrichment (6-mer frequency, TF over GST control)	1.08 fold enrichment (6-mer frequency, TF over GST control)	1.11 fold enrichment (6-mer frequency, TF over GST control)	1.07 fold enrichment (6-mer frequency, TF over GST control)	1.17 fold enrichment (6-mer frequency, TF over GST control)	1.01 fold enrichment (6-mer frequency, TF over GST control)	1.03 fold enrichment (6-mer frequency, TF over GST control)			
GATCAA	1.04 fold enrichment (6-mer frequency, TF over GST control)		1.09 fold enrichment (6-mer frequency, TF over GST control)	1.05 fold enrichment (6-mer frequency, TF over GST control)				1.04 fold enrichment (6-mer frequency, TF over GST control)	1.02 fold enrichment (6-mer frequency, TF over GST control)	1.1 fold enrichment (6-mer frequency, TF over GST control)	1.04 fold enrichment (6-mer frequency, TF over GST control)		1.01 fold enrichment (6-mer frequency, TF over GST control)	1.07 fold enrichment (6-mer frequency, TF over GST control)	1.16 fold enrichment (6-mer frequency, TF over GST control)	1.03 fold enrichment (6-mer frequency, TF over GST control)	1.05 fold enrichment (6-mer frequency, TF over GST control)
